Screening data deposited in PubChem BioAssay by National Center for Advancing Translational Sciences (NCATS).
The list is not random: actives were taken first. Their share in the collection is about 15%.
Sm TGR inh – qHTS Assay for the Inhibitors of Schistosoma Mansoni Peroxiredoxins; purified TGR, DTNB reduction, TNB absorbance 405 nm; Potency, µM (titrated, usually from 114 µM), usual class: inhibitors; hit rate 3% among 360,000; note: nearly all actives have a fitted effect of over 60% in size
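Kinetic colorimetric format: TGR-catalysed, NADPH-driven DTNB reduction monitored via TNB absorbance. Enzyme dispensed at 20 nM; compound exposure 15 min at room temperature before reaction start.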
HCMV inh – qHTS Assay for inhibitors of the human cytomegalovirus (HCMV); HFF cells, HCMV-luciferase reporter, 72 h; active compounds read low; activity change, negative = inhibition, % at 57.5 µM; hit rate 4.5% among 410,000; AID 1259415, 2018; in the data active = activity change below about -60%; inconclusive = no clear call, values can overlap the other calls; inactive = above about -39%
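Screen run at 2 compound doses on HFFs infected with reporter HCMV, MOI 1 PFU/cell. Luciferase activity from cell lysates at 72 h post infection gave inhibition relative to buffer-only and Salinomycin wells.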
Pf growth 96h – Primary qHTS for delayed death inhibitors of the malarial parasite plastid, 96 hour incubation; P. falciparum luciferase reporter growth, 96 h; Potency, µM (highest dose often 28.7 µM), hits mostly inhibitors; hit rate 6.9% among 320,000
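Parasite growth measured via integrated firefly luciferase reporter in P. falciparum. Infected erythrocytes at 2% hematocrit, 0.05% parasitemia final were treated 96 hours at 37 C under 5% CO2, and luminescence was read.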
Pf growth 48h – Primary qHTS for delayed death inhibitors of the malarial parasite plastid, 48 hour incubation | P. falciparum luciferase growth in erythrocytes, 48 h | AID 504832, 2011 | hit rate 5.9% among 310,000 | Potency, µM (highest dose often 28.7 µM), hits mostly inhibitors
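Compounds are pin-transferred into medium, infected erythrocytes (2% hematocrit, 0.1% parasitemia final) are added, and plates sit one parasite generation at 37 C in 5% CO2. Detection reagent is then added and luminescence measured.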
HCV inh – qHTS Assay for Inhibitors of Hepatitis C Virus (HCV); Huh7.5.1 HCVcc-Cre infection, luciferase reporter, 44 h; AID 651820, 2012; hit rate 3.4% among 340,000; Potency, µM (series often up to 41.8 µM), most hits filed as inhibitors
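Infectious HCV cell culture screen: compound-treated cells (1,000/well, pre-plated 4 h) are infected with HCVcc-Cre at roughly 0.5 moi and grown 44 h. Infection is quantified by luciferase signal after 15 min substrate incubation at room temperature.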
SARS PLP yeast – qHTS of Yeast-based Assay for SARS-CoV PLP; Potency, µM (series often up to 32.9 µM), hits mostly activators; S. cerevisiae expressing SARS-CoV PLpro, growth rescue; hit rate 0.19% among 330,000; calls by dose curve; note: nearly all actives have a fitted effect of over 55% in size
Large screens that a line does not name were inactive. Unless noted, calls come from the whole dose curve; as a rule, active = well fitted curve in the direction sought with a large enough effect; inconclusive = small, poorly fitted or top-dose-only effect, or another doubt; inactive = no such curve, though single readings can be large; an effect the other way counts as inactive or inconclusive.

N#CC[C@H](Cc1ccccc1)N1CCN(CCc2ccccc2)CCC1=O	Pf growth 96h 3.7µM
CCc1nnc(NC(=O)CSc2nc(C)cs2)s1	none
Cc1nn(C)c(C)c1NC(=O)CN1CCC(O)(c2ccc3c(c2)OCO3)CC1	Pf growth 96h 10µM
Cc1ccc(S(=O)(=O)N(C)C)cc1NC(=O)COC(=O)c1ccc2ccccc2n1	none
CCN(CC)c1ccc(-c2sc(Nc3ccccc3)n[n+]2-c2ccc(F)cc2)cc1	Pf growth 96h 9.3µM
COc1ccc(CCNC(=O)c2cnn(-c3ccc(C)c(C)c3)c2NC(=O)c2ccco2)cc1OC	HCMV inh inconclusive (no result: SARS PLP yeast)
COc1ccccc1C(=O)Nc1ccc(OCC(=O)N2CC(C)CC(C)C2)cc1 (configuration not stated)	Pf growth 96h inconclusive, HCV inh inconclusive
COc1ccc(S(=O)(=O)c2c(Nc3cccc(C)c3C)sc(C(=O)c3ccccc3)c2N)cc1	HCMV inh inconclusive (no result: Pf growth 96h, Pf growth 48h, HCV inh, SARS PLP yeast)
CCOC(=O)c1ccc(NC(=O)c2cc3c(s2)CCC3)cc1	Pf growth 48h inconclusive, HCV inh 7.9µM
O=C(Nc1ccccc1[N+](=O)[O-])c1csnn1	none (no result: Pf growth 96h, Pf growth 48h, HCV inh, SARS PLP yeast)
CC(CNC(=O)[C@@H](Cc1ccccc1)NC(=O)[C@H]1O[C@@H](n2cnc3c(=O)[nH]c(N)nc32)[C@H](O)[C@@H]1O)c1ccccc1 (some centres not stated)	none (no result: Sm TGR inh, Pf growth 96h, Pf growth 48h, HCV inh, SARS PLP yeast)
CCN1CCN(C(c2ccccc2)c2nnnn2Cc2ccc(OC)cc2)CC1 (configuration not stated)	Pf growth 96h 5.22µM
CCc1[nH]nc(C(=O)N/N=C/c2ccncc2)c1C	none
O=C(Nc1ccc(F)cc1)c1cc(-c2ccncc2)nc2c(Cl)cccc12	HCMV inh inconclusive, Pf growth 48h 2.1µM, HCV inh inconclusive
Cc1ccc(C)c(NC(=S)NCC(c2ccccc2)N(C)C)c1 (configuration not stated)	HCMV inh inconclusive, Pf growth 96h inconclusive, Pf growth 48h inconclusive
COc1ccc(CNC(=O)Cn2c(SCC(=O)Nc3ccc(C)c(C)c3)nc3ccccc32)cc1	HCMV inh -67 (no result: Pf growth 96h, Pf growth 48h, HCV inh, SARS PLP yeast)
CC(=O)O[C@]1(C(C)=O)CCC2C3C=C(C)C4=CC(=O)CC[C@]4(C)C3CC[C@@]21C (some centres not stated)	HCMV inh inconclusive, Pf growth 96h inconclusive, Pf growth 48h inconclusive, HCV inh inconclusive
O=C(CN1CC(=O)Oc2ccccc21)NCc1ccco1	Sm TGR inh inconclusive
CCn1c(SCC(=O)Nc2nc(-c3ccccc3)cs2)nnc1-c1ccccc1O	Pf growth 48h inconclusive, HCV inh 11µM (no result: Pf growth 96h)
COc1ccc(-c2nnc(SCC(=O)c3ccc(NC(C)=O)cc3)o2)cc1OC	none (no result: Pf growth 96h, Pf growth 48h, HCV inh, SARS PLP yeast)
CCC(=O)N1CCc2cc(Br)cc(S(=O)(=O)NCCc3ccc(C)cc3)c21	HCMV inh inconclusive (no result: Pf growth 96h, Pf growth 48h, HCV inh, SARS PLP yeast)
CCOc1ccc(/C=N/N2CCN(Cc3ccccc3)CC2)cc1	Sm TGR inh inconclusive, Pf growth 96h 0.74µM
CCN(CC)C(=O)Cn1c(=O)n(Cc2ccc(C(=O)NCc3ccc(C)cc3)cc2)c(=O)c2ccccc21	none (no result: Pf growth 96h, Pf growth 48h, HCV inh, SARS PLP yeast)
C#CCOCCOCCOCCNc1nc(N2CCN(C(=O)Cn3cc(CCCN=C(N)N)nn3)CC2)nc(N2CCN(C(=O)[C@H](C(C)C)n3cc(CCO)nn3)CC2)n1	Pf growth 96h inconclusive
O=C(O)c1ccccc1C(=O)N1CCN(c2cccc(Cl)c2)CC1	Sm TGR inh inconclusive
COc1ccc(C(=O)c2ccc(N3CCN(C(=O)c4ccc(F)cc4)CC3)c(F)c2)cc1Br	Sm TGR inh inconclusive, HCMV inh -88, HCV inh inconclusive (no result: Pf growth 48h)
Cc1sc2ncnc(N3CCC(C(=O)NNC(=O)COc4ccccc4Cl)CC3)c2c1C	Pf growth 96h inconclusive, Pf growth 48h 12µM, HCV inh inconclusive
c1ccc(CSc2ccc(-c3ccco3)nn2)cc1	Sm TGR inh 22µM
CC1(C(=O)Nc2ccc3c(c2)OCCO3)CN(S(C)(=O)=O)CC(=O)N1CCc1c[nH]c2ccccc12 (configuration not stated)	none (no result: Sm TGR inh, Pf growth 96h, Pf growth 48h, HCV inh, SARS PLP yeast)
CCOC(=O)C(CCCCOc1ccc([N+](=O)[O-])cc1)C(=O)OCC	Pf growth 96h inconclusive
CSc1nnc(Nc2ccccc2C)s1	Pf growth 96h 9.3µM (no result: Pf growth 48h)
Cc1ccc(F)cc1NC(=O)c1ccc(Cn2nc(N3CCN(c4ccccc4)CC3)ccc2=O)o1	HCMV inh -73.2 (no result: Pf growth 96h, Pf growth 48h, HCV inh, SARS PLP yeast)
CC(C)c1oc(=O)cc2c1[C@@H](O)[C@H]1OC(=O)[C@@]3(C)CC[C@@H](O)[C@@]2(C)C13 (some centres not stated)	HCMV inh -97, Pf growth 96h 2.6µM, Pf growth 48h 2.9µM, HCV inh inconclusive
CCc1nc2ccc(C(=O)N3CCN(S(=O)(=O)CC)CC3)cn2c1N(CC)C(=O)NCCc1ccccc1	none (no result: Sm TGR inh, Pf growth 96h, Pf growth 48h, HCV inh, SARS PLP yeast)
COc1ccc(S(=O)(=O)N2CCCCCC2)cc1C(=O)N(C)CCOc1ccc(Cl)cc1	Pf growth 96h inconclusive, Pf growth 48h 13µM, HCV inh inconclusive
CCN1/C(=C/C(=O)c2ccco2)Sc2ccccc21	Sm TGR inh 20µM, HCV inh inconclusive
CC1(C)Cc2c(C#N)c(NCC3CCCO3)nc(-c3ccco3)c2CO1 (configuration not stated)	Sm TGR inh 4.5µM, Pf growth 48h inconclusive, HCV inh inconclusive (no result: Pf growth 96h)
Cc1ccc(N2C(=O)NC(=O)/C(=C\c3cc(C)n(-c4cc(C(=O)O)cc(C(=O)O)c4)c3C)C2=O)cc1	Sm TGR inh 7.9µM
COc1c(N2CCNC(C)C2)c(F)cc2c(=O)c(C(=O)O)cn(C3CC3)c12 (configuration not stated)	Pf growth 96h 5.4µM, Pf growth 48h inconclusive (no result: Sm TGR inh, HCMV inh, HCV inh, SARS PLP yeast)
Cc1ccc(NC(=O)COc2ccccc2C(N)=O)cc1S(=O)(=O)N1CCCCCC1	HCMV inh -90.6, Pf growth 96h 4.65µM, Pf growth 48h inconclusive, HCV inh 5.01µM
COc1ccc(Cc2nnc(SCC(=O)N3CCCCC3)o2)cc1	none (no result: Sm TGR inh)
C/C(=N\NC(=S)NCc1ccccc1)c1cccs1	Pf growth 96h inconclusive, HCV inh inconclusive
COC(=O)NCC12CC3CC(C1)CC(CNC(=O)OC)(C3)C2	Pf growth 96h inconclusive, Pf growth 48h inconclusive
